Records with an inconclusive call do not appear. The source made the active and inactive calls. No rule for the calls is given here.

A short description of the test: E. coli strain growth, wild-type against H38 humanized mutant – H38 mutant GFP vs wild-type RFP, cherry-pick, dose response (AID 977627). The conditions noted are these: E. coli H38 humanized ribosome GFP strain, fluorescence, 24 h; activity: measured here: wild-type RFP strain growth, at 50 µM, stronger effect = lower value; series mostly up to 50 µM; activity change, negative = inhibition: at the top concentration.
As for `CCOc1ccccc1NC(=O)c1ccc2ccccc2c1`, the activity is 5.09% and the “activity change, negative = inhibition” value is 5.48 (inactive).
As to `COC(=O)c1c(NC(=O)CCC(=O)O)sc(Cc2ccccc2)c1C`, the activity is -41.2%.
Same read-out and setting: the same measure for `CC1(Cc2ccccc2C#N)C(=O)Nc2cc(-c3ccccc3Cl)ccc21` (stereo not given): -20%; for `Cc1noc(C)c1NC(=O)Nc1ccc2c(c1)C(=O)N([C@H](C)CO)C[C@@H](C)[C@@H](CN(C)C(=O)Nc1ccc3c(c1)OCO3)OCCCC[C@@H](C)O2`: -3.93%.

Values taken from PubChem BioAssay AID977627 (Broad Institute, 2014).
